# High-throughput results from PubChem BioAssay.
# Shown are actives, neighbours in structure and some others; about 13% of the full set was active somewhere.
# HCMV inh = blocks human cytomegalovirus replication; HFF cells, HCMV-luciferase reporter, 72 h; hits give low values; activity change, negative = inhibition, % at 57.5 µM; 410,000 tested, 4.5% active; in the data active = activity change below about -60%; inconclusive = no clear call, values can overlap the other calls; inactive = above about -39%
#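 HFF cells seeded 16 h at 37C, treated with compounds, infected with luciferase-reporter HCMV at MOI 1 PFU/cell; luciferase read at 72 h post infection, normalized to buffer-only and Salinomycin controls.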
# HCV inhibitor = blocks hepatitis C virus; Huh7.5.1 HCVcc-Cre infection, luciferase reporter, 44 h; Potency, µM (series often up to 41.8 µM), for the others: top-dose activity change, negative = inhibition, most hits filed as inhibitors; 340,000 tested, 3.4% active; note: potency is the fitted concentration of half-maximal effect
#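 Cells seeded at 1,000/well and cultured 4 h, then compounds added followed by HCVcc-Cre virus (~0.5 moi). After 44 h further culture, luciferase substrate was added, plates held 15 min at room temperature, and luminescence read for 15 sec.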
# Pf growth 96h = inhibits malaria parasite growth, 96 h | P. falciparum luciferase reporter growth, 96 h | Potency, µM (series often up to 28.7 µM), for the others: top-dose activity change, negative = inhibition, usual class: inhibitors | 320,000 tested, 6.9% active | AID 504834; note: potency is the fitted concentration of half-maximal effect
#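 Two-generation exposure (96 h) targets delayed-death phenotype. Reporter parasites carrying integrated firefly luciferase, in red cells at 2% hematocrit and 0.05% parasitemia final, kept at 37 C, 5% CO2; luminescence loss indicates inhibition.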
# Pf growth 48h = inhibits P. falciparum growth in the first generation, 48 h; P. falciparum luciferase growth in erythrocytes, 48 h; Potency, µM (series often up to 28.7 µM), inactives show at the top dose activity change, negative = inhibition, actives largely listed as inhibitors; 310,000 tested, 5.9% active; AID 504832; note: potency is the fitted concentration of half-maximal effect
#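 Luminescence readout; reporter = integrated firefly luciferase in P. falciparum. RBC culture at 2% hematocrit, 0.1% parasitemia final, 37 C/5% CO2; decreased signal taken as growth inhibition.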
# Active calls of the source: *; ? = inconclusive; / = no result given; ! = a repeat was not active; [ ] = dose if it differs, or a comment. Unless noted, calls come from the whole dose curve; as a rule, active = well fitted inhibition curve with a large enough effect; inconclusive = small, poorly fitted or top-dose-only effect, or another doubt; inactive = no such curve, though single readings can be large or run the other way. % is set by controls: 0 for no effect and ±100 for the full control effect.
SMILES,HCMV inh,HCV inhibitor,Pf growth 96h,Pf growth 48h
CC(C)c1onc(C(=O)NCc2cccs2)c1[N+](=O)[O-],-68*,12%,-11%,-29%
Cc1ccccc1Nc1nnc(-c2ccc(C)c(S(=O)(=O)NCC3CCCO3)c2)c2ccccc12 (configuration not stated),-76*,/,/,/
COc1cccc(NC(=O)[C@H](CC(C)C)NC(=O)N2CCn3c2nc2ccccc23)c1,40,-17%,5.9µM*,?
COc1ccc(-c2sc3cc4c(cc3c2C#CCO)OCO4)cc1,-16,11µM*,?,-1%
CC(C)(C)n1nc2c(c1NC(=O)c1ccc([N+](=O)[O-])cc1)CS(=O)(=O)C2,-2,20%,8.3µM*,25%
Cc1cc(-n2c(C)c3c(C)nnc(C)c3c2C)ccc1N,-62*,-76%,-17%,33%
COc1ccc(-c2csc(N(CCCN(C)C)C(=O)c3ccccc3C)n2)cc1,-61*,?,0%,22%
COc1cccc(C2=NN(S(C)(=O)=O)C(c3cn(-c4ccccc4)nc3-c3cccs3)C2)c1 (configuration not stated),30,/,/,/
O=C(CC1C(=O)NCCN1Cc1ccccn1)NCCc1ccccc1F (configuration not stated),?,16%,?,4.7µM*
CCOC(=O)c1sc(-c2ccc(F)cc2)cc1NC(=O)Nc1ccccc1OC,-30,-3%,8.3µM*,?
O=C(CSc1c2c(nc3ccc(Cl)cc13)CCCC2)N1CCN(c2cccc(Cl)c2)CC1,-27,/,/,/
COc1cc(/C=C(/C#N)c2nc(-c3cc4ccccc4oc3=O)cs2)ccc1O,-5,/,/,/
O=S(=O)(NCCCc1ccccc1)c1cccc2nsnc12,-18,-3%,-23%,-6%
Cc1cccc2c1NC(=O)C21OCC(CO)([N+](=O)[O-])CO1 (configuration not stated),61,15%,2.6µM*,7%
O=[N+]([O-])c1ccc(/C=N/Nc2nc(N3CCCC3)nc(N3CCCC3)n2)o1,?,?,10µM*,/
COCCNC(=O)c1sc2nc(-c3ccccc3)cn2c1C,-15,5%,52%,56%
Cc1ccc(C)c(N2CCN(CCCNC(=O)Cn3ncc4c5ccccc5n(C)c4c3=O)CC2)c1,-60*,/,/,/
CNC(=O)CSc1nnc(-c2ccc(S(=O)(=O)N3CCCC3)cc2)n1-c1cccc(C)c1C,5,6%,-10%,?
COC(=O)c1ccc(S(=O)(=O)N2CCCN(Cc3ccccc3)CC2)n1C,-4,-9%,23%,3%
O=C(COC(=O)/C=C/c1cccc(Cl)c1)Nc1cccc(S(=O)(=O)NC2=NCCC2)c1,-10,-6%,-18%,-3%
COc1ccc(-c2c(C)nn3c(N4CCCCCC4)cc(C)nc23)cc1OC,-61*,11µM*,-18%,1%[0.00184 µM]
CCO[C@@H]1OC(C(=O)N2CCN(Cc3ccc4c(c3)OCO4)CC2)=C[C@H](c2csc3ccccc23)[C@H]1CCCO,/,-12%[8.37 µM],2.1µM*,?
Cc1cc(C)c(S(=O)(=O)/N=C2\C=C(NS(=O)(=O)c3ccccc3)C(=O)c3ccccc32)c(C)c1,55,9%,-24%,-24%
CCCC(=O)n1nc(-c2ccco2)nc1NCc1ccccc1Cl,21,/,/,/
COc1ccc(Nc2nc(NCc3ccco3)nc(N/N=C/c3ccccc3)n2)cc1,22,-21%,128%,1.9µM*
SMILES,HCMV inh,HCV inhibitor,Pf growth 96h,Pf growth 48h
CC1CCN(c2nn3c(=O)c(C(=O)NCc4ccc(Cl)cc4)cnc3s2)CC1,-4,/,/,/
COc1ccc(NC(=O)CCNS(=O)(=O)c2cccc3nsnc23)cc1Cl,6,/,/,/
CC(C)(C)OC(=O)N1CCC(CC2CC(c3ccc(Cl)cc3)=NO2)(C(=O)NCC2CCCCC2)CC1 (configuration not stated),69,21%,?,-69%
Cc1c(C(=O)Nc2ccccc2Cl)oc2ccc(S(=O)(=O)N3CCCCC3)cc12,0,/,/,/
C=CC[C@H](CC(=O)NCCO)C(=O)N[C@H](C)COC(=O)[C@@H](CC=C)Cc1ccc(F)cc1,-12,-5%,/,/
O=C(N/N=C/c1ccc[nH]1)c1ccc2c(c1)OCO2,52,13µM*,122%,177%
O=C(CCn1cccn1)N1CCCC(N2CCN(c3cccc(C(F)(F)F)c3)CC2)C1 (configuration not stated),-62*,-23%,3%,-15%
CC(C)c1ccc(N=Nc2c(O)[nH]c(=O)[nH]c2=O)cc1,-15,6%,6%,54%
Brc1ccc(-c2csc(NC3=NCCCCC3)n2)cc1,12,-22%,13µM*,57%
CCOc1ccc(C2C=C(c3ccc(F)cc3)Nc3ncnn32)cc1 (configuration not stated),49,2%,/,12µM*
COc1ccc(COC(=O)c2cc(S(=O)(=O)N3CCCCC3)ccc2N2CCOCC2)cc1,-21,-2%[8.37 µM],21%,3%
COc1ccc(-n2c(-c3ccc(Cl)cc3)c[n+]3c2CCCCC3)cc1,-80*,-8%,0.47µM*,1µM*
Cc1ccccc1C1CC(=O)Nc2ccc3ccccc3c21 (configuration not stated),-25,/,/,/
c1ccc2c(c1)CCc1c-2nc2ccccc2c1N1CCOCC1,37,?,?,15µM*
COc1ccc(OC)c(NC(=O)C2CCCN2C(=O)C2CCC(C)CC2)c1 (configuration not stated),-11,-11%,9.3µM*,/
CC1=C(C(N)=O)C(c2cccs2)n2nc(-c3cccc(C)c3)nc2N1 (configuration not stated),56,4%,10µM*,-17%
Cc1cc(C)cc(N2CC(c3nnc(NC(=O)c4ccco4)s3)CC2=O)c1 (configuration not stated),2,/,/,/
CCCNC(=O)c1nnsc1S(=O)(=O)c1ccc(Cl)cc1,-99*,6.3µM*,7%,0%
Cc1ccc(Cl)cc1N1CCN(C(=O)c2cc(S(=O)(=O)N3CCCCCC3)cn2C)CC1,-9,/,/,/
O=C(/C=C\c1ccccc1)Nc1ccc(NC(=O)c2ccco2)cc1,-101*,?,15%,?
COc1ccc(-c2noc(-c3ccc(N4CCN(C)CC4)c([N+](=O)[O-])c3)n2)cc1,19,/,/,/
CCCNC(=O)C1(C)CCN1C(=O)c1ccc(C(C)(C)C)cc1 (configuration not stated),-26,/,/,/
CC(C)n1c(O)c(C2c3cc(Cl)ccc3Oc3[nH]c(=O)n(C(C)C)c(=O)c32)c(=O)[nH]c1=O (configuration not stated),/,5µM*,?,-11%
Cc1ccc(-n2ncc(C(=O)N3CCCCC3)c2C2CCN(C(=O)OC(C)(C)C)CC2)c(C)c1,-9,/,/,/
O=C1CCCC2=C1C(c1ccc(Cl)cc1)C1C(=O)c3ccccc3C1=N2 (configuration not stated),-70*,?,?,?
CCOC(=O)c1cc(CC)sc1NC(=O)C(c1ccccc1)c1ccccc1,14,-28%,8.3µM*,?
Nc1[nH]c(C(=O)c2ccccc2)c(-c2cccc(C(F)(F)F)c2)c1C(=O)NCCc1c[nH]c2ccccc12,-72*,/,/,/
